# How the values were obtained:
# Experiment in all cases: PBM binding z-score (relative to random genomic background probes); higher = stronger binding; sequences stand for … in GC…GCGATTGACAGCGTAGAATGAAGG
# [1] = test system: FXR:RXRa (NR concentration 270 nM, RXRa partner concentration 90 nM)
# Method in brief: (§1)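 For binding z-scores, the reference was random background probes on custom Agilent 4×180K protein-binding microarrays. These arrays were incubated 1 h with ligand-free nuclear receptor dimers in PBS pH 7.4, 2% milk, 0.02% Triton X-100, 1 mM DTT, 0.2 mg/mL BSA and 0.4 mg/ml salmon testes DNA. Fluorescence was scanned after antibody detection of each partner (one per run) and regression-normalized.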
# [2] = test system: LXRa:RXRa (NR concentration 270 nM, RXRa partner concentration 90 nM)
# Method in brief: as §1
# [3] = test system: LXRa homodimer (NR concentration 270 nM)
# Method in brief: as §1
# [4] = test system: LXRb:RXRa (NR concentration 270 nM, RXRa partner concentration 90 nM)
# Method in brief: as §1
# [5] = test system: LXRb homodimer (NR concentration 270 nM)
# Method in brief: as §1
# [6] = test system: PPARa:RXRa (NR concentration 270 nM, RXRa partner concentration 90 nM)
# Method in brief: as §1
# [7] = test system: PPARg:RXRa (NR concentration 180 nM, RXRa partner concentration 90 nM)
# Method in brief: as §1
# [8] = test system: PPARg:RXRa 270nM:90nM, anti-RXR (NR concentration 270 nM, RXRa partner concentration 90 nM)
# Method in brief: as §1
# [9] = test system: PPARg:RXRa 30nM:10nM, anti-RXR (NR concentration 30 nM, RXRa partner concentration 10 nM)
# Method in brief: as §1
# [10] = test system: PPARg:RXRa 90nM:30nM, anti-RXR (NR concentration 90 nM, RXRa partner concentration 30 nM)
# Method in brief: as §1
Sequence,PBM binding z-score [1],PBM binding z-score [2],PBM binding z-score [3],PBM binding z-score [4],PBM binding z-score [5],PBM binding z-score [6],PBM binding z-score [7],PBM binding z-score [8],PBM binding z-score [9],PBM binding z-score [10]
ACTAGCAGGACAAGGGTCACTCAAGATTAGTCCG,2.6,3.07,0.432,2.76,0.105,4.3,6.63,6.93,5.71,7.29
ATCTCTAGGTAAAGTTCAGTTAAAGATCGATAGA,1.31,2.28,1.98,1.67,1.22,2.39,3.27,4.32,2.38,3.95
GCAGACAGTTGAAACGCAGGTAACTCAGGGTGGC,-0.0356,-0.382,-0.506,-0.476,-0.589,-0.162,0.287,-0.573,-0.78,-0.65
ATATCTAGGTAACCAAGTTCAGTGAATGCCGAAC,0.636,0.866,0.932,0.565,0.434,2.98,4.48,3.23,1.23,2.32
GAAGACAGGTGAAACGCAGGTAACTCAGGGTGGC,0.0149,0.318,-0.652,-0.0898,-0.743,1.14,0.681,0.383,-0.249,-0.0724
CAGCCTAGGTCATGGCCAGTATAGGAGGAACGTT,4.47,3.18,-0.187,1.92,-0.552,3.81,2.34,2.86,0.578,1.71
AATACAGGGTCATCCTAGGCCAGAGTACGCACAG,7.59,6.64,3.26,5.25,1.72,6.4,6.74,5.93,2.82,4.48
CAGCCTAGGTCAGGGCCATTATAGGAGGAACGTT,1.65,1.08,-0.000598,0.902,-0.851,2.17,1.2,1.24,-0.158,0.533
CCTCGGAGGACCGAAGGTCAGAGCTGTCCGCTTT,0.789,1.42,-0.056,0.863,-1.03,1.61,-0.382,1.16,-0.716,0.325
CCTACTGGGCCATTTAGAGGTCATTGATCATATG,2.82,4.87,8.57,3.98,0.803,3.78,2.24,3.15,0.977,2.11
GCGACTGGGGCATCAGCAGGTTACCAGAACTTAA,-0.204,-0.156,-0.341,0.413,-1.13,1.04,0.791,0.667,-0.35,0.126
TCTGCTAGGTGAGTTGGTCAGCTAACGAGCTGCC,-0.433,-0.56,-0.902,-0.937,-0.888,-0.304,-0.825,0.406,0.873,0.748
ATCTCTAGGTAACCAAGTTGAGTGAATGCCGAAC,0.189,0.0773,0.252,0.0776,0.391,0.54,0.337,0.316,-0.0449,0.238
CCTAGTTCGTCAGGAGGTCACACACCGGATATGA,3.66,4.1,2.37,3.64,1.22,4.28,2.29,3.03,1.04,2.19
CAAACTAGGTGAAAGGTCAAAGTCGAGCCAACCA,6.87,6.26,4.36,6.08,2.26,7.39,14.1,11.5,15.3,14.2
TCATATAGGTCAAGGTGAAAGTCGAACGATATGA,6.5,4.65,0.783,3.73,0.775,6.15,8.55,7.65,6.25,7.63
ATCTCTACGTAAAGTTCAGTGAAAGATCGATAGA,0.641,1.57,1.36,1.02,1.16,1.36,1.04,2.47,1.02,1.96
CGTCCAAGGTCAGAGAGTTCAGTGAATGCCGAGT,5.22,4.79,3.36,3,-0.278,3.89,2.14,2.83,0.445,1.82
ATATGTAGGTTAGCTGGTGTCATTCAGACTAGGC,0.789,1.83,-0.106,0.765,0.392,2.74,3.47,2.8,0.962,2.2
TCTTGTAGATCAATAGCGGTTAAGAAAGTGCGCT,0.25,0.57,0.174,0.435,-0.253,0.5,-0.524,1.28,2.75,2.17
CGAACTAGGTCAAGGACAGCGAATCTCCGCACGC,3.45,2.27,0.194,1.27,-0.45,4.72,7.46,6.26,3.42,5.68
GCGACTGGGGCAAAGCAGGTTTCCATAAGGTTGG,-0.319,-0.518,-0.852,-0.284,-0.53,0.542,0.609,0.674,-0.401,0.205
CCTCGCAGGACAACAGGAGGTCAGAGCTGCCAGA,0.787,1.63,1.92,1.05,-0.469,1.73,0.326,-0.0198,-0.833,-0.445
GCATATAGGTTATACAAGGTGAAAGTCCGATTGT,2.85,6.15,1.21,3.08,0.203,2.94,2.19,2.63,0.843,1.98
GCAGTCAGGTGAAACGCAGGTAACTCAGGGTGGC,0.205,-0.0689,-0.816,-0.344,-1.08,0.614,0.152,0.222,-0.525,0.166

Sequence,PBM binding z-score [1],PBM binding z-score [2],PBM binding z-score [3],PBM binding z-score [4],PBM binding z-score [5],PBM binding z-score [6],PBM binding z-score [7],PBM binding z-score [8],PBM binding z-score [9],PBM binding z-score [10]
AATACAGGGTCACTAGGCCAGAGTAGGTACGAAT,6.37,5.07,0.678,3.95,0.879,6.03,8.23,6.72,3.56,5.66
CCTAGTTGGTCAAGGGCACACACGCTATAGGTAC,0.355,0.541,0.134,0.385,-0.148,0.682,1.51,1.57,0.541,1.26
TCTAGTTGGTCACGGAGGTCTCACACGACGGGTA,0.555,0.613,0.0269,0.437,-0.332,1.16,0.78,1.99,2.94,2.55
CCTCGGAGGACAACAAGAGGTCAGAGCTGCCAGA,2.12,3.5,3.68,2.35,-0.358,2.82,1.01,1.62,-0.0713,0.904
ACAGACAGATGAGTGAAGGTAACTCAGCTGGACG,0.536,-0.0158,-0.336,-0.328,-0.174,-0.0253,0.883,0.561,0.259,0.0616
TCGATTAGGTTACCAATGGGGCATTCAGCTTTCT,0.297,1.49,-0.396,1.29,-0.254,1.21,-0.163,1.5,2.68,2.26
CGTCAGAGTTCAACTAAGGTAACGTAAAGCACGC,6.8,5.7,3.39,3.95,1.39,4.78,3.46,3.98,1.19,2.53
AGAATGAGGTTATTAAGATCAGGCAATTGCGGTC,1.46,1.36,0.308,1.11,-0.00931,2.58,1.42,1.73,0.485,1.18
CGAACGAGGGCATGAGTTGATAGCGAATGCCGAT,0.658,0.274,-0.522,-0.0069,-0.724,1.51,1.34,1.65,0.171,1.04
ATCTCTAGGTAAAAGTCCAGTGAATCCCGAGGAT,0.192,0.0512,-0.0646,-0.297,0.61,0.598,1.24,3.02,1.28,2.94
TTACCAAGGTGAAGGTTGTTGATCCCTCTGTAGA,0.965,0.801,-0.298,0.622,-0.706,1.61,1.21,2.25,1.07,1.96
CCGACTAGGGCAGAAAGGTTACCATACCATCCGG,0.259,0.701,0.0905,0.925,-0.912,2.11,1.79,2.27,0.723,1.86
TTACCAGGGTGAGCTGAGGTCGTTGATCCAACTC,1.3,1.44,-0.264,0.797,-1.42,1.87,0.186,1.08,-0.0751,0.766
AGAATGAGGTTACCAAAGATCAGGGAAACGCTTG,1.86,6.59,-0.00475,3.1,-0.712,3.65,3,3.03,0.954,2.22
TCGTGTAGGTTAGTCGGGGCATTCAGCCAACATA,0.782,0.838,0.294,1.36,0.252,1.16,-0.0243,1.38,2.34,1.62
ATATGTAAGTTAGCTGGGGTCATTCAGACTAGGC,4.05,3.87,1.64,4.47,0.895,4.17,1.49,2.48,0.721,1.49
CAAACTAGGTCACAGAGGTCAAAGACCGTGCGTA,7.36,6.53,6.56,5.93,1.73,6.52,10.5,8.43,6.84,8.38
TCATATAGGTCAACAGGTGAAAGTCCGTAAGTTA,6.45,5.39,1.85,4.2,1.2,5.91,8.36,7.51,5.85,7.17
TCTGCTAGGTCAGTGGGTCAGCTAACGAGCTGCC,1.49,1.09,-0.548,0.738,0.0153,3.41,5.03,4.53,2.11,3.51
TCTCGGAGGACACGAAAGGTCAGACCTCGACATC,3.09,3.69,3.12,3.51,-0.0358,3.57,1.38,2.68,2.63,2.67
ATCTCTAGGTAACAAGTTCAGAGAAAGAGAGGAC,0.853,0.957,0.71,0.814,0.838,1.67,1.71,2.04,0.949,1.76
TCTTGTACATCAACAGGAGGTTAAGAAAGATCGA,0.517,1.37,0.452,1.13,0.442,1.16,0.195,1.36,3.01,1.9
ATTTCTAGGTAAGACTCAGTTCAGTGAAGAACGC,0.897,0.946,0.909,0.543,1.31,0.972,0.289,0.947,0.807,0.822
AGAATGAGGTTAATATCAGGGAAACAGAATACAT,1.64,3.39,0.149,2.17,0.272,2.98,2.46,2.14,0.981,1.48
